The supplement of paper PMC12350171
Where a name gives a salt, the structure may show the parent alone.

Key:
Details in all cases: 20 µM
[1] = system: Salmonella enterica typhimurium; assay: growth AUC normalised to DMSO control (fraction of control); higher = less growth inhibition, active = hit call of the paper
How it was run: (§1)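 Pathogens were passaged twice under anaerobic conditions, then inoculated into pre-reduced mGAM plates at a starting OD578 of 0.01, with compound at 20 μM and 1% DMSO, and sealed with breathable membranes. For Haemophilus parainfluenzae, the medium was supplemented with hemin and NAD. OD578 was read every hour for 24 h in three biological replicates. Growth-curve AUC was calculated by the trapezoidal rule up to the exponential-to-stationary transition and normalised to DMSO controls on the same plate.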

Shigella flexneri = assay: as above
How it was run: as §1

Vibrio cholerae = assay: as above
How it was run: as §1

[2] = system: Yersinia pseudotuberculosis; assay: as above
How it was run: as §1

P. vulgatus RND KO = assay: growth AUC normalised to DMSO control (median) (fraction of control); higher = less growth inhibition, active = hit call of the paper
How it was run: (§2)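 For normalised area under the curve, growth curves were truncated at entry into stationary phase, integrated by the trapezoidal rule and divided against vehicle wells on the same plate. The curves came from strains passaged twice overnight without oxygen and then grown in mGAM in 96-well plates at a starting OD578 of 0.01. Each well held an approved-drug library compound at 20 μM with 1% DMSO, and OD578 was read hourly for 24 h in an anaerobic incubator. Values are medians of three biological replicates.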

P. vulgatus WT = assay: as above
How it was run: as §2

[3] = system: S. enterica typhimurium WT; assay: as above
How it was run: as §2

[4] = system: S. enterica typhimurium tolC KO; assay: as above
How it was run: as §2

Measured: growth AUC normalised to DMSO control
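Wherever growth AUC normalised to DMSO control (median) is given: active when median AUC fell below 0.1.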

CC(=O)Nc1ccc(OCC(O)CNC(C)C)cc1 (configuration not stated) [Practolol]
inactive: [1] 1 | Shigella flexneri 1.03 | Vibrio cholerae 1.02 | [2] 1.01 | P. vulgatus RND KO 1.02 | P. vulgatus WT 1.06 | [3] 1.02 | [4] 1.02

CNc1ncnc2c1ncn2[C@@H]1O[C@H](CO)[C@@H](O)[C@H]1O [N6-methyladenosine]
inactive: [1] 0.972 | Shigella flexneri 1.03 | Vibrio cholerae 1 | [2] 0.97 | P. vulgatus RND KO 0.998 | P. vulgatus WT 1.02 | [3] 1.02 | [4] 1.01

Cc1cccc(Nc2ccncc2S(=O)(=O)NC(=O)NC(C)C)c1 [Torsemide]
inactive: [1] 1 | Shigella flexneri 1.04 | Vibrio cholerae 1.01 | [2] 1.01 | P. vulgatus RND KO 1.04 | P. vulgatus WT 1.05 | [3] 1.01 | [4] 1

CCCCC(CC)CNC(=N)NC(=N)NCCCCCCNC(=N)NC(=N)NCC(CC)CCCC (configuration not stated) [Alexidine dihydrochloride]
active: Shigella flexneri 0.833 | [2] 0.731 | P. vulgatus RND KO 0.0131 | P. vulgatus WT 0.00943
inactive: [1] 0.981 | Vibrio cholerae 0.924 | [3] 0.977 | [4] 0.964

CC(C(O)c1ccc(O)cc1)N1CCC(Cc2ccccc2)CC1 (configuration not stated) [Ifenprodil tartrate]
inactive: [1] 1 | Shigella flexneri 1.05 | Vibrio cholerae 1.03 | [2] 1 | P. vulgatus RND KO 1.03 | P. vulgatus WT 1.02 | [3] 1.01 | [4] 1

C#C[C@]1(OC(C)=O)CC[C@H]2[C@@H]3CCC4=C[C@@H](OC(C)=O)CC[C@@H]4[C@H]3CC[C@@]21C [Ethynodiol diacetate]
inactive: [1] 0.971 | Shigella flexneri 0.988 | Vibrio cholerae 0.963 | [2] 0.986 | P. vulgatus RND KO 0.922 | P. vulgatus WT 0.954 | [3] 0.997 | [4] 0.941

CC(=O)[C@H]1CC[C@H]2[C@@H]3C=CC4=CC(=O)CC[C@@]4(C)[C@@H]3CC[C@]12C [Dydrogesterone]
inactive: [1] 1 | Shigella flexneri 0.986 | Vibrio cholerae 0.99 | [2] 1.01 | P. vulgatus RND KO 1.02 | P. vulgatus WT 1.04 | [3] 1.01 | [4] 0.909

CC(C(=O)O)c1ccc2c(c1)Cc1cccnc1O2 (configuration not stated) [Pranoprofen]
inactive: [1] 0.999 | Shigella flexneri 0.976 | Vibrio cholerae 0.993 | [2] 1.01 | P. vulgatus RND KO 1.04 | P. vulgatus WT 1.04 | [3] 1.01 | [4] 1

CN(N=O)C(=O)N[C@H]1C(O)O[C@H](CO)[C@@H](O)[C@@H]1O (mixture of isomers) [Streptozotocin]
active: [1] 0.659 | Shigella flexneri 0.0254 | Vibrio cholerae 0.141 | [2] 0.0388 | P. vulgatus RND KO 0.0955 | P. vulgatus WT 0.0778
inactive: [3] 0.725 | [4] 0.694

Cc1cc(C(C)(C)CC(C)(C)C)ccc1OCCOCC[N+](C)(C)Cc1ccccc1 [Methyl benzethonium chloride]
inactive: [1] 1.01 | Shigella flexneri 0.999 | Vibrio cholerae 0.943 | [2] 1.02 | [3] 1.01 | [4] 0.962
active: P. vulgatus RND KO 0.0136 | P. vulgatus WT 0.0206

OC(CCN1CCCCC1)(c1ccccc1)c1ccccc1 [Pridinol methanesulfonate salt]
inactive: [1] 0.993 | Shigella flexneri 1.02 | Vibrio cholerae 1.07 | [2] 0.988 | P. vulgatus RND KO 0.963 | P. vulgatus WT 0.953 | [3] 0.991 | [4] 0.994

CC(=O)N[C@@H](CC(=O)O)C(=O)N[C@@H](CCC(=O)O)C(=O)O [Spaglumic acid]
inactive: [1] 1.03 | Shigella flexneri 1.01 | Vibrio cholerae 1.02 | [2] 1.02 | P. vulgatus RND KO 1.01 | P. vulgatus WT 1.04 | [3] 1.01 | [4] 1

CCN1CCCC(OC(=O)C(c2ccccc2)c2ccccc2)C1 (configuration not stated) [Piperidolate hydrochloride]
inactive: [1] 1.01 | Shigella flexneri 1.02 | Vibrio cholerae 1.03 | [2] 0.967 | P. vulgatus RND KO 1.03 | P. vulgatus WT 1.04 | [3] 0.998 | [4] 0.976

CCC(C)(CN(C)C)OC(=O)c1ccccc1 (configuration not stated) [Amyleine hydrochloride]
inactive: [1] 0.992 | Shigella flexneri 0.989 | Vibrio cholerae 0.989 | [2] 1.01 | P. vulgatus RND KO 0.995 | P. vulgatus WT 1.01 | [3] 0.983 | [4] 1.01

COc1cnc(NS(=O)(=O)c2ccc(N)cc2)nc1 [Sulfameter]
inactive: [1] 1 | Shigella flexneri 0.986 | Vibrio cholerae 1.01 | [2] 1 | P. vulgatus RND KO 0.992 | P. vulgatus WT 1 | [3] 0.993 | [4] 0.993

CCCNCC(O)COc1ccccc1C(=O)CCc1ccccc1 (configuration not stated) [Propafenone hydrochloride]
inactive: [1] 1 | Shigella flexneri 0.994 | Vibrio cholerae 0.979 | [2] 0.99 | P. vulgatus RND KO 1.03 | P. vulgatus WT 1.05 | [3] 0.988 | [4] 0.948

CN[C@@H]1[C@@H](O)[C@@H](O[C@@H]2[C@@H](O)[C@H](O[C@H]3OC(CN)=CC[C@H]3N)[C@@H](N)C[C@H]2N)OC[C@]1(C)O [Sisomicin sulfate]
inactive: [1] 1 | Shigella flexneri 0.986 | Vibrio cholerae 0.996 | [2] 0.982 | P. vulgatus RND KO 0.994 | P. vulgatus WT 1 | [3] 1 | [4] 1.01

O=C1CCc2ccc(OCCCCN3CCN(c4cccc(Cl)c4Cl)CC3)cc2N1 [Aripiprazole]
inactive: [1] 1.02 | Shigella flexneri 1.03 | Vibrio cholerae 1.02 | [2] 1.01 | P. vulgatus RND KO 0.889 | P. vulgatus WT 0.891 | [3] 1.01 | [4] 0.92

CCOC(=O)C(C)(C)Oc1ccc(Cl)cc1 [Clofibrate]
inactive: [1] 1.03 | Shigella flexneri 1.01 | Vibrio cholerae 1.03 | [2] 1.02 | P. vulgatus RND KO 1.03 | P. vulgatus WT 1.04 | [3] 1 | [4] 0.991

COc1cccc2c1C(=O)c1c(O)c3c(c(O)c1C2=O)C[C@@](O)(C(=O)CO)C[C@@H]3O[C@H]1C[C@H](N)[C@H](O)[C@H](C)O1 [Doxorubicin hydrochloride]
active: [1] 0.942 | [2] 0.906 | [4] 0.0132
inactive: Shigella flexneri 0.932 | Vibrio cholerae 0.998 | P. vulgatus RND KO 0.948 | P. vulgatus WT 0.966 | [3] 0.986

CC(=O)N[C@@H](CS)C(=O)O [Acetylcysteine]
inactive: [1] 1.03 | Shigella flexneri 1.06 | Vibrio cholerae 1.05 | [2] 1.04 | P. vulgatus RND KO 1.07 | P. vulgatus WT 1.06 | [3] 1.01 | [4] 0.991

CC(=O)CC(c1ccc([N+](=O)[O-])cc1)c1c(O)c2ccccc2oc1=O (configuration not stated) [Acenocoumarol]
inactive: [1] 0.985 | Shigella flexneri 1.01 | Vibrio cholerae 0.938 | [2] 0.991 | P. vulgatus RND KO 1.07 | P. vulgatus WT 1.06 | [3] 0.999 | [4] 0.999

CC(=O)S[C@@H]1CC2=CC(=O)CC[C@]2(C)[C@H]2CC[C@@]3(C)[C@@H](CC[C@@]34CCC(=O)O4)[C@H]12 [Spironolactone]
inactive: [1] 0.983 | Shigella flexneri 0.981 | Vibrio cholerae 0.954 | [2] 1.02 | P. vulgatus RND KO 1.02 | P. vulgatus WT 1.02 | [3] 0.998 | [4] 0.981

N=C(N)NC(=O)Cc1c(Cl)cccc1Cl [Guanfacine hydrochloride]
inactive: [1] 0.983 | Shigella flexneri 0.971 | Vibrio cholerae 1.02 | [2] 0.988 | P. vulgatus RND KO 1.02 | P. vulgatus WT 1.04 | [3] 0.989 | [4] 0.966

NC1CCN(c2c(F)cc3c(=O)c(C(=O)O)cn(C4CC4)c3c2Cl)C1 (configuration not stated) [Clinafloxacin]
active: [1] 0.00836 | Shigella flexneri 0.0463 | Vibrio cholerae 0.023 | [2] 0.0284 | P. vulgatus RND KO 0.0165 | P. vulgatus WT 0.0148 | [3] 0.00822 | [4] 0.00725

Cc1cccc(N(C)C(=S)Oc2ccc3ccccc3c2)c1 [Tolnaftate]
inactive: [1] 0.953 | Shigella flexneri 1.02 | Vibrio cholerae 0.991 | [2] 0.986 | P. vulgatus RND KO 1 | P. vulgatus WT 1.04 | [3] 1 | [4] 0.981

C#C[C@]1(O)CC[C@H]2[C@@H]3CCc4cc(O)ccc4[C@H]3CC[C@@]21C [Ethinylestradiol]
inactive: [1] 0.985 | Shigella flexneri 1.02 | Vibrio cholerae 0.996 | [2] 1.03 | P. vulgatus RND KO 0.913 | P. vulgatus WT 0.913 | [3] 0.998 | [4] 0.985

Nc1ccc(S(=O)(=O)NC(=O)c2ccccc2)cc1 [Sulfabenzamide]
inactive: [1] 1.02 | Shigella flexneri 1.03 | Vibrio cholerae 1.06 | [2] 1.04 | P. vulgatus RND KO 1.05 | P. vulgatus WT 1.1 | [3] 1 | [4] 1.01

CCC1=C(C)CN(C(=O)NCCc2ccc(S(=O)(=O)NC(=O)N[C@H]3CC[C@H](C)CC3)cc2)C1=O [Glimepiride]
inactive: [1] 1.02 | Shigella flexneri 1.01 | Vibrio cholerae 1.02 | [2] 1.01 | P. vulgatus RND KO 1.03 | P. vulgatus WT 1.01 | [3] 1.03 | [4] 0.993
